Assay results taken from PubChem BioAssay.
Activity calls are given as the source filed them.

How the values were obtained:
[1] = optical density shifts of acrAB sulA E. coli – strain DRC41, OD650, 48 h, E. coli filamentation inducer project, primary screen (AID 1152); conditions: higher = more signal, called active from +8 up or from −8 down;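 further: E. coli MC1000 strain DRC41 lacking acrAB efflux pump and sulA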
[2] = probe aLefty1 binding on compound microarray – biochemical, small-molecule microarray, 635/667 nm fluorescence, primary screen (AID 1153); conditions: higher = more signal;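 further: score merges spot fluorescence with signal-to-noise ratio from the scanned slide images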
[3] = plasmodial surface anion channel blockers, osmotic lysis – cell-based, P. falciparum Indochina, OD700, 1 h, primary screen (AID 1154); conditions: P. falciparum Indochina infected RBC osmotic lysis, higher = more signal, called active from +8 up or from −8 down
[4] = plasmodial surface anion channel blockers, osmotic lysis – cell-based, P. falciparum Indochina, OD700, 2 h, primary screen (AID 1155);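 further: lysis reports solute entry through the parasite surface anion channel PSAC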; conditions: P. falciparum Indochina infected erythrocytes, higher = more signal, called active from +8 up or from −8 down
[5] = changes in parasitized red cell lysis, either direction – P. falciparum Indochina, OD700, 3 h, PSAC antagonist project, primary screen (AID 1156); conditions: P. falciparum-infected erythrocytes, osmotic lysis, higher = more signal, called active from +8 up or from −8 down
[6] = plasmodial surface anion channel blockers, osmotic lysis – cell-based, P. falciparum Indochina, OD700, 18 h, primary screen (AID 1157); conditions: P. falciparum Indochina infected erythrocytes, osmotic lysis OD700, 18 h; higher = more signal, called active from +8 up or from −8 down
[7] = S6 kinase pathway phospho-S6 level changes – cell-based, A549, cytoblot, luminescence, serum-stimulated, primary screen (AID 1158); conditions: 5 h, higher = more signal;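 further: serum-stimulated A549 lung adenocarcinoma cells; signal is phosphorylated S6 detected by cytoblot immunostaining with HRP secondary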
[8] = target: NADPH oxidase 2 (Homo sapiens) (UniProt P04839); experiment: compounds shifting NOX2 Amplex Red fluorescence – cell-based, HEK293-NOX2, PMA-stimulated, NOX inhibitor project, primary screen (AID 1159); conditions: 45 min, higher = more signal, called active from +8 up or from −8 down; further: test concentration not given here
Sequence of NADPH oxidase 2 (Homo sapiens) (P04839 whole entry, looked up): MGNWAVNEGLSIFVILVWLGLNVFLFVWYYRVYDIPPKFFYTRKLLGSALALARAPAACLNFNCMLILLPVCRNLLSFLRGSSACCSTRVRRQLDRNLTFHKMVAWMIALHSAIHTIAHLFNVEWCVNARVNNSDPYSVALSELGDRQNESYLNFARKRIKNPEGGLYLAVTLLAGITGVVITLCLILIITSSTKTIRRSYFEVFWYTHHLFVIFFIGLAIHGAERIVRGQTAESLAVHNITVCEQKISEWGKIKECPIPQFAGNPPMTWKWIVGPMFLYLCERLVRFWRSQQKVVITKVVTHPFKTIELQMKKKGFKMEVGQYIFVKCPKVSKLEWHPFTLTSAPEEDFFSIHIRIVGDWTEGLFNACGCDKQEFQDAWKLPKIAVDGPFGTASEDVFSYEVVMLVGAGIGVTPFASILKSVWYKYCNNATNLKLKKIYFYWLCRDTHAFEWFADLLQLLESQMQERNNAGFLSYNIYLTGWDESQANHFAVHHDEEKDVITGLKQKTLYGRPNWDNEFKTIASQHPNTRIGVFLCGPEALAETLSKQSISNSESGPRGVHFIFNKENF

[9] = target: NADPH oxidase 4 (Homo sapiens) (UniProt Q9NPH5); experiment: compounds shifting NOX4 Amplex Red fluorescence – cell-based, HEK293-NOX4, tetracycline-induced, NOX inhibitor project, primary screen (AID 1160); conditions: HEK293-NOX4, Amplex Red H2O2 fluorescence, 45 min; higher = more signal, called active from +8 up or from −8 down
Sequence of NADPH oxidase 4 (Homo sapiens) (Q9NPH5 whole entry, looked up): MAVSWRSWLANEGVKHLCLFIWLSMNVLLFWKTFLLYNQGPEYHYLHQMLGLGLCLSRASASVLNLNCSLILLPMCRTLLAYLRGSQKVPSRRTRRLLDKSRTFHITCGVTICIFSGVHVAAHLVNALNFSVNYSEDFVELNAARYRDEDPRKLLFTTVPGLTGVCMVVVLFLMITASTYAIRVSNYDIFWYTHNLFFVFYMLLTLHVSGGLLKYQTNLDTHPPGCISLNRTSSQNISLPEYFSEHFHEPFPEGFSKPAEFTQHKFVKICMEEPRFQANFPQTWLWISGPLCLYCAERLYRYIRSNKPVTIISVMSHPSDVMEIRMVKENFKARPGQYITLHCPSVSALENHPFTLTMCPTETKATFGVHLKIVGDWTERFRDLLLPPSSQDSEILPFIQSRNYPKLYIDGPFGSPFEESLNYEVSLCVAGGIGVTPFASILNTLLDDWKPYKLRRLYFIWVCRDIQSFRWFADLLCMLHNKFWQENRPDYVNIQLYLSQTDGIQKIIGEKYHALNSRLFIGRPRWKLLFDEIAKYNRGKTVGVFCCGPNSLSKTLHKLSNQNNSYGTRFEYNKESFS

[10] = target: NADPH oxidase 5 (Homo sapiens) (UniProt Q96PH1); experiment: compounds shifting NOX5 Amplex Red fluorescence – cell-based, HEK293-NOX5, NOX inhibitor project, primary screen (AID 1161); conditions: HEK293-NOX5, ionomycin, 45 min, higher = more signal
Sequence of NADPH oxidase 5 (Homo sapiens) (Q96PH1 whole entry, looked up): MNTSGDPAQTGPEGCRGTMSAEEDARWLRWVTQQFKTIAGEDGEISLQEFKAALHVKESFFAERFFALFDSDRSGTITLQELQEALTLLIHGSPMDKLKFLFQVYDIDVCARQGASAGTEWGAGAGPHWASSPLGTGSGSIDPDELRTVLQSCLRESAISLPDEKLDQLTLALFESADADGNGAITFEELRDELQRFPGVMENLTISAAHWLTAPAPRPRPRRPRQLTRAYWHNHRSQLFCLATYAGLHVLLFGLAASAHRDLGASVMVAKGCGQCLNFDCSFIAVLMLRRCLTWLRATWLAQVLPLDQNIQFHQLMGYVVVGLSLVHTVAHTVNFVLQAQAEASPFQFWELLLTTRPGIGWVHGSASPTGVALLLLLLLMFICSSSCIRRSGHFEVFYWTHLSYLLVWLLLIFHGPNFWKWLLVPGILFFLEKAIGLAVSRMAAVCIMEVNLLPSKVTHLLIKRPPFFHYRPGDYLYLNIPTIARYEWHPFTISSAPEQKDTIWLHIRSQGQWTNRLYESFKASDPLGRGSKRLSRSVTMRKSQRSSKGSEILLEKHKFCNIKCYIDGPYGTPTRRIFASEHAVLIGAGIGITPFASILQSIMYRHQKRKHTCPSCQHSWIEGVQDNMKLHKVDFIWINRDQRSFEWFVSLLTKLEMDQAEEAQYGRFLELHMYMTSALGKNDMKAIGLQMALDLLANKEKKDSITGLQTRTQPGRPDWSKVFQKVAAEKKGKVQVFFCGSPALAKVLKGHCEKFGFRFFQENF

[11] = compound effects on lung adenocarcinoma cell viability – A549, calcein-AM fluorescence, 48 h, basal, profiling panel (AID 1162); conditions: higher = more signal; further: test concentration not given here
[12] = compound effects on differentiated 3T3-L1 adipocyte viability – cell-based, 3T3-L1 adipocytes, calcein-AM fluorescence, 48 h, basal, profiling panel (AID 1163); conditions: 3T3-L1 adipocytes viability, higher = more signal; further: test concentration not given here
[13] = compound effects on hepatocellular carcinoma cell viability – HepG2, calcein-AM fluorescence, 48 h, basal, profiling panel (AID 1164); conditions: higher = more signal; further: test concentration not given here
[14] = compound effects on multiple myeloma cell viability – MM1S, calcein-AM fluorescence, 48 h, basal, profiling panel (AID 1165); conditions: higher = more signal; further: test concentration not given here
[15] = calcein-AM signal in unstimulated myeloma cells – cell-based, calcein-AM fluorescence, 48 h, PK04 Diversity Set, profiling panel (AID 1166); conditions: RPMI8226 myeloma viability, higher = more signal;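 further: cells grown under basal conditions without added stimulus; test concentration not given here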
[16] = JC-1 mitochondrial signal, unstimulated HepG2 cells – cell-based, JC-1 fluorescence, 24 h, 100 nL compound, profiling panel (AID 1167); conditions: HepG2 mitochondrial potential, higher = more signal; further: test concentration not given here
[17] = JC-1 mitochondrial signal, unstimulated adipocytes – cell-based, JC-1 fluorescence, 3T3-L1 adipocytes, 24 h, 100 nL compound, profiling panel (AID 1168); conditions: JC-1 mitochondrial fluorescence, higher = more signal, called active from +8 up or from −8 down; further: test concentration not given here
[18] = JC-1 mitochondrial signal, unstimulated myeloma cells – cell-based, JC-1 fluorescence, RPMI8226, 24 h, 100 nL compound, profiling panel (AID 1169); conditions: JC-1 mitochondrial potential fluorescence, higher = more signal; further: test concentration not given here
[19] = JC-1 mitochondrial signal, unstimulated MM1S myeloma – cell-based, JC-1 fluorescence, 24 h, 100 nL compound, profiling panel (AID 1170); conditions: MM1S mitochondrial potential, higher = more signal; further: test concentration not given here
[20] = resazurin metabolic signal in A549 cells – cell-based, resazurin fluorescence, 24 h, PK04 Diversity Set, profiling panel (AID 1171); conditions: A549 viability, higher = more signal, called active from +8 up or from −8 down; further: test concentration not given here

| Compound | z-score [1] | composite z-score [2] | z-score [3] | z-score [4] | z-score [5] | z-score [6] | z-score [7] | z-score [8] | z-score [9] | z-score [10] | z-score [11] | z-score [12] | z-score [13] | z-score [14] | z-score [15] | z-score [16] | z-score [17] | z-score [18] | z-score [19] | z-score [20] |
| --- | --- | --- | --- | --- | --- | --- | --- | --- | --- | --- | --- | --- | --- | --- | --- | --- | --- | --- | --- | --- |
| NC(=O)N1C(=O)C2C(C1=O)C1C=C(CCCO)C2C(C2CC2)N1Cc1cccc(OC(F)(F)F)c1 (stereo not given) | -0.778 (inactive) | -0.195 | 1.03 (inactive) | 0.275 (inactive) | -0.351 (inactive) | 0.161 (inactive) | -0.898 | 0.699 (inactive) | -0.685 (inactive) | -0.738 | -0.307 | 0.0635 | 0.801 | -2.82 | 0.0097 | -0.348 | 0.418 (inactive) | 0.191 | 0.645 | -0.334 (inactive) |
| CCCC=C(CCC)[C@@H](NC(=O)CCc1ccccc1)c1ccc(C(F)(F)F)cc1 | -1.56 (inactive) | 0.73 | 1.71 (inactive) | 0.542 (inactive) | 1.8 (inactive) | 1.01 (inactive) | 0.697 | -0.975 (inactive) | -1.6 (inactive) | 2.78 | -0.894 | -0.265 | -0.481 | -1.2 | -2.01 | 2.18 | -0.933 (inactive) | -0.0403 | -0.774 | 0.569 (inactive) |
| C=C(/C(=C/C[C@H](OC(=O)c1ccncc1)c1ccccc1OCCO)c1cnc2ccccc2c1)C(C)C | -0.227 (inactive) | 0.313 | 11.1 (active) | 1.86 (inactive) | 1.41 (inactive) | 0.553 (inactive) | 0.125 | -1.71 (inactive) | -0.391 (inactive) | -0.914 | 0.0894 | -0.253 | -0.444 | -1.26 | -0.906 | 0.96 | -0.482 (inactive) | -0.331 | -0.174 | 1.35 (inactive) |
| CC(C)[Si]1(C(C)C)OCc2cc(-c3ccc(-c4ccc(Cl)c(Cl)c4)o3)nc(CCc3ccccc3)c21 | 0.785 (inactive) | -0.239 | 1.58 (inactive) | -0.0088 (inactive) | -0.263 (inactive) | -1.01 (inactive) | 0.353 | 0.69 (inactive) | 0.187 (inactive) | -0.402 | 0.305 | 0.405 | 0.165 | -3.2 | -4.26 | -2.07 | 0.945 (inactive) | -0.838 | -1.72 | 1.4 (inactive) |
| O=C1O[C@H](c2ccccc2)[C@H](c2ccccc2)N2[C@H]1[C@@H](C(=O)O)[C@]1(C(=O)Nc3ccc(C#CC4(O)CCCCCC4)cc31)[C@H]2c1ccc(O)cc1 | 2.05 (inactive) | 0.0355 | -0.224 (inactive) | -0.925 (inactive) | -2.31 (inactive) | -1.16 (inactive) | 1.65 | 0.867 (inactive) | -0.353 (inactive) | -1.06 | -0.167 | 0.685 | -0.714 | -0.217 | 0.265 | -0.482 | -0.559 (inactive) | -0.0905 | -0.705 | 0.976 (inactive) |
| COC(=O)C(CC#Cc1ccc2c(c1)[C@]1(C(=O)N2)[C@H](c2ccc(OCCO)cc2)N2[C@H](c3ccccc3)[C@H](c3ccccc3)OC(=O)[C@H]2[C@@H]1C(=O)N1CCN(c2ncccn2)CC1)C(=O)OC | -0.34 (inactive) | 0.53 | 4.2 (inactive) | 1.62 (inactive) | 0.257 (inactive) | 0.539 (inactive) | -0.454 | 1.46 (inactive) | 1.05 (inactive) | 1.52 | -0.824 | -0.661 | 0.228 | -0.966 | -3.72 | -1.01 | 0.525 (inactive) | -1 | -1.55 | 0.352 (inactive) |
| CCOC(=O)C[C@H]1[C@H](OC(=O)c2ccc(-c3ccccc3)cc2)[C@@H](NC(=O)CC(C)C)c2cc(OCCCO)ccc2N1C(=O)c1ccccc1 | -0.674 (inactive) | 0.113 | 1.18 (inactive) | 0.389 (inactive) | -0.0732 (inactive) | 0.336 (inactive) | 0.574 | 0.403 (inactive) | -0.742 (inactive) | 1.74 | -0.426 | -0.257 | -0.0915 | -1.17 | -0.672 | 1.32 | -0.679 (inactive) | 0.983 | 0.33 | -0.719 (inactive) |
| CCOC(=O)C1=C[C@@H](C(C)(C)C)N(S(=O)(=O)c2ccc(C)cc2)[C@H]1c1cccc(Cl)c1 | -1.11 (inactive) | 0.522 | 1.26 (inactive) | 1.03 (inactive) | 0.223 (inactive) | 0.39 (inactive) | -0.98 | -0.789 (inactive) | -0.842 (inactive) | 0.196 | -2.79 | -0.192 | -2.64 | -2.77 | -4.21 | 5.38 | 0.318 (inactive) | -1.14 | -2.3 | -1.12 (inactive) |
